Pf growth 48h: inhibits P. falciparum growth in the first generation, 48 h | Potency, µM (series often up to 28.7 µM), for inactives: at the highest dose activity change, negative = inhibition, most hits filed as inhibitors | AID 504832 | 310,000 compounds, 5.9% hits | P. falciparum luciferase growth in erythrocytes, 48 h; active = well fitted inhibition curve with a large enough effect; inconclusive = small, poorly fitted or top-dose-only effect, or another doubt; inactive = no such curve, though single readings can be large or run the other way; also: % is scaled to controls: 0 for no effect and ±100 for the full control effect
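Growth was read as firefly luciferase luminescence after a 48 h, 37 C, 5% CO2 exposure of compounds to reporter-bearing P. falciparum cultures (0.1% parasitemia, 2% hematocrit final) in Albumax-supplemented RPMI 1640.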
Pf growth 96h: P. falciparum growth inhibition at 96 hour, primary screen for plastid delayed-death inhibitors; P. falciparum luciferase reporter growth, 96 h; AID 504834; 320,000 compounds, 6.9% hits; Potency, µM (titrated, usually from 28.7 µM), without a hit: at the top dose activity change, negative = inhibition, hits mostly inhibitors; active = well fitted inhibition curve with a large enough effect; inconclusive = small, poorly fitted or top-dose-only effect, or another doubt; inactive = no such curve, though single readings can be large or run the other way; also: % is scaled to controls: 0 for no effect and ±100 for the full control effect
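P. falciparum expressing integrated firefly luciferase, in erythrocytes at 2% hematocrit, 0.05% parasitemia, incubated with compounds 96 h at 37 C, 5% CO2. Growth inhibition read as loss of luminescence; two-generation exposure targets delayed-death apicoplast inhibitors.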
NS1 function inh: blocks influenza NS1 protein function; 270,000 compounds, 0.4% hits; Potency, µM (series often up to 46.1 µM), inactives show top-dose activity, positive = more growth; AID 2326; also: actives are rising curves; nearly all actives have a fitted effect of over 50% in size
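A cell-based growth assay was used: compounds that relieve NS1-induced slow growth of budding yeast raise OD600. Assay medium was yeast nitrogen base with ammonium sulphate and -URA supplement, pH 6.0, with 2% galactose.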
SARS PLpro yeast: inhibitors of SARS-CoV papain-like protease in yeast. S. cerevisiae expressing SARS-CoV PLpro, growth rescue. Potency, µM (doses to about 32.9 µM), for the others: top-dose activity, positive = growth rescue, actives largely listed as activators. 330,000 compounds, 0.19% hits. AID 485353; also: 0% is about no effect; nearly all actives have a fitted effect of over 55% in size
Active calls of the source: *; i = inactive; ? = inconclusive; . = not tested or not shown; ! = not confirmed by another sample; [ ] = another dose, or the depositor's remark. Most compounds without a hit are left out; they make up all but 10% or so of the library. Unless noted, calls follow the shape of the full dose curve. Potency is read from the fitted curve at half-maximal effect.

SMILES | Pf growth 48h | Pf growth 96h | NS1 function inh | SARS PLpro yeast
COC(=O)c1sc(NC(=S)NC(=O)c2ccc(F)cc2)nc1C | 38% | ? | . | 0%
CC(=O)Nc1ccc2c(CN3C(=O)NC(C)(c4ccc(C)cc4)C3=O)cc(=O)oc2c1 (configuration not stated) | ? | ? | . | 1%
COC(=O)c1cnn2c1C(=O)N(Cc1cccs1)CC2 | ? | 49% | . | 2%
COc1ccc(-n2cc(-c3ccc(OC(F)F)cc3)[n+]3c2CCCCC3)cc1 | 1.7µM* | ? | . | 1%
Cc1cc(Cl)ccc1OCC(=O)OCC(=O)c1c(N)n(C)c(=O)n(C)c1=O | 6% | 43% | . | -2%
CC1(C)CC2CC(C)(CN2S(=O)(=O)c2ccc(C(=O)Nc3ccc(Cl)c(S(=O)(=O)N4CCOCC4)c3)cc2)C1 (configuration not stated) | 9.3µM* | ? | ? | 9%
COc1cccc(CN(C)C(=O)c2[nH]c(C)c(C(C)=O)c2C)c1OC | 12µM* | 7.4µM* | 1% | 1%
CN(C)CCCNC(=O)/C(=C/c1ccc(-c2ccc([N+](=O)[O-])cc2)o1)NC(=O)c1ccccc1 | ? | ? | -7% | -1%
O=C(COC(=O)Cn1cnc2ccccc21)Nc1ccc(F)c(F)c1 | . | . | . | 8%
CC(=O)c1ccc(S(=O)(=O)Nc2c(C)nn(C)c2C)cc1 | -12% | 5% | . | 4%
CCOC(=O)Cc1csc(NC(=O)CN2CCOCC2)n1 | ? | 9.3µM* | ? | 1%
CCOc1ccc(C(CC(=O)O)NC(=O)C(c2ccccc2)c2ccccc2)cc1OC (configuration not stated) | ? | -21% | . | -1%
Cc1cc2c(=O)n(C)c(SCC(=O)Nc3ccccc3C)nc2s1 | ? | 9.3µM* | . | 2%
Cc1cc(C)n(-c2ccc(C(=O)N3CCN(S(=O)(=O)c4ccc(Cl)cc4)CC3)cc2)n1 | 10µM* | 2.6µM* | . | -1%
COc1ccc(N2CC(C(=O)Nc3nnc(SCC(=O)NC4CCCC4)s3)CC2=O)cc1 (configuration not stated) | -12% | 6.6µM* | 7% | 4%
CCc1cc(/C(Cc2ccc3ccccc3n2)=N\O)c(O)cc1O | 36% | 1.7µM* | -132% | -12%
CSc1cnc2c(=O)n(C)c(=O)[nH]c2n1 | -1% | 9% | -10% | -8%
CC(=O)N1CCOc2ccc(S(=O)(=O)N3CCC(C(=O)Nc4ccc(C)c(C)c4)CC3)cc21 | -8% | ? | 9% | -4%
N/C(=N\OC(=O)c1ccc(Br)cc1)c1ccccc1 | -58% | i | -78% | -7%
COc1ccc(C2c3ccc4ccccc4c3Oc3ncn(CCN4CCOCC4)c(=N)c32)cc1 (configuration not stated) | 12µM* | 6.6µM* | 2% | -29%
COc1ccccc1-c1c(C)nn2c(-c3ccccc3)cc(C)nc12 | ? | ? | 1% | -6%
Oc1ccccc1N=Cc1c(O)ccc2ccccc12 | ? | 10µM* | -57% | -6%
COc1ccccc1OCC#CCn1ccnc1 | -6% | 2% | 2% | 0%
Cc1ccccc1OCC(=O)Nc1ccccc1N1CCC(C)CC1 | ? | 32%[5.75 µM] | . | 2%
CC(NC(=S)NC1CCCCC1)C(c1cccs1)N1CCOCC1 (configuration not stated) | ? | 8.3µM* | -9% | -2%
SMILES | Pf growth 48h | Pf growth 96h | NS1 function inh | SARS PLpro yeast
CCCC(C)NC(=O)CN1C(=O)c2cccc3cccc1c23 (configuration not stated) | -20% | 66% | 16% | 1%
O=C1CCCN1CC1CCCN(Cc2nc(COc3ccccc3)no2)C1 (configuration not stated) | -3% | 15µM* | 1% | -1%
CCOc1ccc2[nH]c3c(NCC(C)C)ncnc3c2c1 | 2.3µM* | 1.7µM* | -4% | 1%
COC(=O)c1c[nH]n2c(=O)c(Cc3ccc(F)cc3Cl)c(C)nc12 | -5% | 1.5µM* | -82% | -41%
Cc1nnc(SCC(=O)NCc2ccc3c(c2)OCO3)[nH]c1=O | 37% | 0.26µM* | -13% | -5%
Cc1nn(C)cc1C(=O)/C=C/c1ccc([N+](=O)[O-])cc1 | 13µM* | 4.7µM* | 3% | 4%
CCOC(=O)N1CCC(c2nc3ccccc3[nH]2)CC1 | . | 9.3µM* | 2% | 3%
CC1(c2nnc(-c3ccncc3)o2)CC(c2ccc([N+](=O)[O-])cc2)=NO1 (configuration not stated) | 76% | 9% | -1% | 1%
CCN(CC)CCn1c(=N)n(CCOc2ccccc2)c2ccccc21 | . | 8.3µM* | 6% | 2%
COc1ccc(NC(=O)CC2SC(N3CCOCC3)=NC2=O)cc1OC (configuration not stated) | ? | -17% | . | -10%
Cc1ccc(N=C2SC(C(=O)Nc3ccc(OC(F)(F)F)cc3)C(N)=C2C(=O)Nc2c(C)cc(C)cc2C)cc1 (configuration not stated) | ? | 12µM* | ? | 20%
Cc1ccc(S(=O)(=O)N(Cc2ccccc2)c2ccccc2C(=O)NCc2ccco2)cc1 | 10µM* | 5.9µM* | -45% | -21%
Cc1onc(-c2ccccc2)c1C(=O)Nc1ccc(OC(C)C)cc1 | 3% | -9% | -48% | -22%
COc1ccccc1CNC(=O)Cn1c(=O)oc2cc(S(=O)(=O)N3CCCC3)ccc21 | ? | -15% | -12% | 4%
CCOC(=O)c1c(CSc2ccccc2)oc2cc(Br)c(O)c(CN(C)C)c12 | 2.6µM* | ? | 5% | 0%
Cc1ccc(S(=O)(=O)CC(=O)c2ccc(C(C)(C)C)cc2)cc1 | 2.3µM* | 2.6µM* | -17% | -2%
C[C@@]12C(=O)Nc3ccc(Cl)cc3C(=O)N1[C@H]1c3ccccc3OC[C@@H]1[C@@H]2c1ccccc1 | 13µM* | 10µM* | . | -1%
O=C(Cn1cc(C(F)(F)F)ccc1=O)OCC(=O)c1ccc[nH]1 | . | . | . | -4%
O=C(CC1(O)C(=O)N(Cc2cccc3ccccc23)c2ccccc21)c1cccnc1 (configuration not stated) | . | 3.7µM* | -4% | -8%
CCCCCCCCCCOC(=O)Cn1c(COc2ccc(OC)cc2)[n+](C)c2ccccc21 | 4.1µM* | 4.7µM*! | -52% | -6%
Cc1cc(C(=O)O)c(=O)[nH]c1C | 35% | 2.6µM* | -5% | 1%
CCc1ccc(OCCCC(=O)Nc2ccc(N3CCOCC3)cc2)cc1 | -18% | 7.4µM* | 2% | 0%
CCc1ccc(OC)c(S(=O)(=O)NCc2cccs2)c1 | ? | -27% | . | -2%
CC(C)(C)[C@H]1COC(=O)CCC/C=C/C[C@H](CC(=O)NCCO)C(=O)N1 | . | . | . | 0%
OCCOC[C@H]1O[C@H](OCCO)[C@H](OCCO)[C@@H](OCCO)[C@@H]1OCCO (tested in a mixture with another compound) | -5% | 4% | . | .

Screens from PubChem BioAssay.
